# Several values for one entry are separate records, joined by “and”; a condition that tells them apart may be missing. Identical values can stand only once. Results filed as inconclusive are left out. A call without a number means that no potency is given here. A structure can be active in one record and inactive in another. Activity calls are given as the source filed them. Unless noted, calls come from the whole dose curve.
# Assays:
# [1] = qHTS for Inhibitors of the Functional Ribonucleoprotein Complex (vRNP) of Lassa (LASV) Arenavirus: LASV Primary Screen - GLuc reporter signal (AID 1347082; calls by dose curve; tested in HEK293 reporter line; note: nearly all actives have a fitted effect of over 60% in size)
# [2] = qHTS for Inhibitors of the Functional Ribonucleoprotein Complex (vRNP) of Lassa (LASV) Arenavirus: Viability assay - alamar blue signal for LASV Primary Screen (AID 1347083; calls by dose curve; tested in HEK293 reporter line; note: nearly all actives have a fitted effect of over 80% in size)
# [3] = qHTS for Inhibitors of the Functional Ribonucleoprotein Complex (vRNP) of Lymphocytic Choriomeningitis Arenaviruses (LCMV): Viability assay - alamar blue signal for LCMV Primary Screen (AID 1347085; calls by dose curve; tested in HEK293 reporter line; note: nearly all actives have a fitted effect of over 80% in size)
# [4] = target: Nucleoprotein (Lymphocytic choriomeningitis virus (strain Armstrong)) (UniProt P09992); assay: qHTS for Inhibitors of the Functional Ribonucleoprotein Complex (vRNP) of Lymphocytic Choriomeningitis Arenaviruses (LCMV): LCMV Primary Screen - GLuc reporter signal (AID 1347086); note: nearly all actives have a fitted effect of over 70% in size
# [5] = Primary qHTS for inhibitors of SARS-S pseudo-typed particle cell entry (AID 1479145); note: nearly all actives have a fitted effect of over 45% in size
# [6] = Primary qHTS for Huh7 cytotoxicity: counterscreen for inhibitors of MERS-S pseudotyped particle cell entry (AID 1479147); settings: outcome: dose series up to 57.1 µM unless noted
# [7] = Primary qHTS for inhibitors of MERS-S pseudo-typed particle cell entry (AID 1479149); note: nearly all actives have a fitted effect of over 60% in size; note: potency is the fitted concentration of half-maximal effect
# [8] = Primary qHTS to identify inhibitors of SARS-CoV-2 cell entry (AID 1645846); settings: activity change, negative = inhibition: at 57.1 µM (top of the series) unless noted; note: nearly all actives have a fitted effect of over 45% in size; note: potency is the fitted concentration of half-maximal effect
# Procedure, shortened: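 HEK293 cells stably expressing human ACE2, pre-treated 1 h with compound, then infected with MLV particles pseudotyped with Wuhan-Hu-1 spike (C-terminal 19-aa truncation). Luciferase luminescence after 48 h at 37 °C, normalised to spike PP and bald PP.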
# [9] = Primary qHTS for Vero E6 cytotoxicity: counterscreen for inhibitors of SARS-S pseudo-typed particle cell entry (AID 1479150); settings: outcome: dose series up to 57.1 µM unless noted
# [10] = Cytotoxicity counterscreen for inhibitors of SARS-CoV-2 cell entry (AID 1645845); note: nearly all actives have a fitted effect of over 50% in size; note: potency is the fitted concentration of half-maximal effect
# Procedure, shortened: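 Expi293F/hACE2 cells seeded overnight; cpd pin-transferred in DMSO, 1 h preincubation, + media, 48 h 37 C 5% CO2; ATPLite 1step luminescence; normalized to cells and no cells.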
# [11] = target: Alpha-galactosidase (Coffea arabica) (UniProt Q42656); assay: Counterscreen for Glucocerebrosidase Inhibitors: qHTS Assay for Coffee Bean alpha-Galactosidase at pH 4.5 (AID 957; active = well fitted curve in the direction sought with a large enough effect; an effect the other way counts as inactive or inconclusive)
# Procedure, shortened: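 Green coffee bean enzyme (2 nM final) was incubated with compounds (0.7 nM to 77 uM) and 4-methylumbelliferyl alpha-D-galactopyranoside (80 uM final) in 50 mM citric acid, 0.005% Tween-20, pH 4.5, 20 min at room temperature; AC50 from Hill fits.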
# [12] = target: Alpha-galactosidase (Coffea arabica) (UniProt Q42656); assay: Counterscreen for Glucocerebrosidase Inhibitors: qHTS Assay for Coffee Bean alpha-Galactosidase at pH 5.9 (AID 998; active = well fitted curve in the direction sought with a large enough effect; an effect the other way counts as inactive or inconclusive)
# Procedure, shortened: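 Green coffee bean enzyme (2 nM final) was incubated with compounds (0.7 nM–77 uM) and 4-methylumbelliferyl alpha-D-galactopyranoside (80 uM) in citrate buffer pH 5.9, 20 min at room temperature. High-pH stop; fluorescence 365/440 nm; AC50 from Hill fits.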
# [13] = Validation screen for inhibitors of Lassa infection (AID 463096); note: potency is the fitted concentration of half-maximal effect
# [14] = Confirmatory qHTS to identify inhibitors of SARS-CoV-2 cell entry (AID 1645844); note: potency is the fitted concentration of half-maximal effect; nearly all actives have a fitted effect of over 45% in size
# Procedure, shortened: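 HEK293-ACE2 cells (Expi293F stably expressing human ACE2) were pretreated with compounds for 1 hr at 37C, then infected with MLV-based particles carrying Wuhan-Hu-1 spike (C-terminal 19-aa truncation). Luciferase luminescence read after 48 hr; normalized to spike PP (100%) and bald PP (0%).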
# [15] = VSVG counterscreen qHTS to identify inhibitors of SARS-CoV-2 cell entry (AID 1645847); note: potency is the fitted concentration of half-maximal effect; nearly all actives have a fitted effect of over 65% in size
# Procedure, shortened: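 HEK293-ACE2 cells (Expi293F, human ACE2) pretreated 1 h with compound, then infected with MLV-based VSV-G pseudotyped particles for 48 h at 37 C; luciferase luminescence normalized to VSV-G PP and bald PP wells.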
# [16] = Inducers of the Endoplasmic Reticulum Stress Response (ERSR) in human glioma: Validation (AID 504836; active = well fitted curve in the direction sought with a large enough effect; an effect the other way counts as inactive or inconclusive)
# Procedure, shortened: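 Stably transfected U87-MG human glioma cells carrying a GRP78-based luminescent sensor were seeded at 1000 cells/well, pin-dosed with compounds and incubated 16 h. Luciferase reagent was then added, and end-point luminescence was read after 10 min at room temperature.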
# Nucleoprotein (Lymphocytic choriomeningitis virus (strain Armstrong)), sequence (P09992 whole entry, looked up): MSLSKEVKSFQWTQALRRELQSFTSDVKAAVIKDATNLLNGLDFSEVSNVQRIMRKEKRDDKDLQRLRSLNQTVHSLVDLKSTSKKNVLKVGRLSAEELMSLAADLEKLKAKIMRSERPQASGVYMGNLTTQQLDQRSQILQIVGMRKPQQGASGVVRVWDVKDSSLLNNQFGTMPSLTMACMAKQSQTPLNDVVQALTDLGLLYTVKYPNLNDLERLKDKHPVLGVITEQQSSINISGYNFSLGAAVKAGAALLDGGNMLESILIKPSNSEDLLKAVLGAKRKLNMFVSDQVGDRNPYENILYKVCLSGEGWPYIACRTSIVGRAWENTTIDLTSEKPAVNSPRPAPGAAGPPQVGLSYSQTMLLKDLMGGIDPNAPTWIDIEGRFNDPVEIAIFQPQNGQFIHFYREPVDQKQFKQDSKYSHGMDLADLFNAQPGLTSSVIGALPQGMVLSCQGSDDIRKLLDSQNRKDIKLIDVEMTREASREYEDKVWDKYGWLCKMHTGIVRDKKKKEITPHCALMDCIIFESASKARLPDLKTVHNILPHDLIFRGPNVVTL
# Alpha-galactosidase (Coffea arabica), sequence (Q42656 whole entry, looked up): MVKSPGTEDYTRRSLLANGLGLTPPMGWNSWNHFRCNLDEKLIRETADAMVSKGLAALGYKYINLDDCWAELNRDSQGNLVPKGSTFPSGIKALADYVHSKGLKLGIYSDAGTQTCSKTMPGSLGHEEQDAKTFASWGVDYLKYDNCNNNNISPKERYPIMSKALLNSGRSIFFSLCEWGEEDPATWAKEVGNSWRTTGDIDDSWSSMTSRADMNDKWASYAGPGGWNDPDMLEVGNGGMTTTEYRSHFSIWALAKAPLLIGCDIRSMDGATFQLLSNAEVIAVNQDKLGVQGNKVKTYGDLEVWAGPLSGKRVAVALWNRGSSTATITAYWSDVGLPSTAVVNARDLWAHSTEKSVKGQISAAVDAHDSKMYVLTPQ
compound,measurement,setting,value
COc1ccc(CC2c3cc(OC)c(OC)cc3CC[N+]2(C)CCC(=O)OCCCCCOC(=O)CC[N+]2(C)CCc3cc(OC)c(OC)cc3C2Cc2ccc(OC)c(OC)c2)cc1OC (stereo not given),"activity change, negative = inhibition",[1],-1.71% [at 11.5 µM] (inactive)
same,"activity change, negative = reduced viability",[2],-21.5% [at 11.5 µM] (inactive)
same,"activity change, negative = lower viability",[3],2.32% [at 11.5 µM] (inactive)
same,"activity change, negative = inhibition",[4],-0.768% [at 11.5 µM] (inactive)
same,Potency,[5],inactive
same,outcome,[6],inactive
same,Potency,[7],inactive
same,"activity change, negative = inhibition",[8],-27% and -4%
CCCCCCCCCCCCCCCC(=O)O[C@@H]1CC(C)=C(/C=C/C(C)=C/C=C/C(C)=C/C=C/C=C(C)/C=C/C=C(C)/C=C/C2=C(C)C[C@@H](OC(=O)CCCCCCCCCCCCCCC)CC2(C)C)C(C)(C)C1,Potency,[1],inactive
same,Potency,[2],inactive
same,Potency,[3],inactive
same,Potency,[4],inactive
same,outcome,[6],inactive
same,Potency,[7],inactive
same,outcome,[9],inactive
same,Potency,[10],inactive
COc1ccc(/C=C/C(=O)Nc2ccccc2C(=O)O)cc1OC,outcome,[11],inactive
same,outcome,[12],inactive
same,Potency,[13],2.82 µM (active)
same,Potency,[1],inactive
same,Potency,[2],inactive
same,Potency,[3],inactive
same,Potency,[4],inactive
same,outcome,[6],inactive
same,Potency,[7],inactive
same,outcome,[9],inactive
same,Potency,[14],0.429 µM (active)
same,Potency,[10],17.8 µM (active) and inactive
same,"activity change, negative = inhibition",[8],-78.6% and -67.4%
same,Potency,[15],0.857 µM (active)
O=C(O)/C=C/c1ccccc1,Potency,[1],inactive
same,Potency,[2],inactive
same,Potency,[3],inactive
same,Potency,[4],inactive
same,outcome,[6],inactive [at 114 µM]
same,Potency,[7],inactive
same,outcome,[9],inactive [at 114 µM]
same,Potency,[10],inactive
same,"activity change, negative = inhibition",[8],-30.4% [at 114 µM]
CO[C@H]1[C@@H](O)[C@H](N)[C@@H](O[C@H]2O[C@H]([C@H](C)N)CC[C@H]2N)[C@H](O)[C@@H]1N(C)C(=O)CN,Potency,[1],inactive
same,Potency,[2],inactive
same,Potency,[3],inactive
same,Potency,[4],inactive
same,outcome,[6],inactive
same,Potency,[7],inactive
same,outcome,[9],inactive
same,Potency,[10],inactive
same,"activity change, negative = inhibition",[8],-5.5%
N[C@@H](CC(=O)N1CCn2c(nnc2C(F)(F)F)C1)Cc1cc(F)c(F)cc1F,Potency,[1],inactive
same,Potency,[2],inactive
same,Potency,[3],inactive
same,Potency,[4],inactive
same,outcome,[6],inactive
same,Potency,[7],inactive
same,outcome,[9],inactive
same,Potency,[10],inactive
same,"activity change, negative = inhibition",[8],-27.8%
CC(O)[C@H]1CC[C@H]2[C@@H]3CC[C@@H]4C[C@@H](O)CC[C@]4(C)[C@H]3CC[C@]12C (stereo not given in full),Potency,[1],inactive
same,Potency,[2],inactive
same,Potency,[3],inactive
same,Potency,[4],inactive
same,outcome,[6],inactive [at 114 µM]
same,Potency,[7],inactive
same,outcome,[9],inactive [at 114 µM]
same,"activity change, negative = inhibition",[8],-11.6% [at 114 µM]
CC(C=CC=C(C)C=CC1=C(C)CCCC1(C)C)=CC=CC=C(C)C=CC=C(C)C=CC1=C(C)CCCC1(C)C,Potency,[1],inactive
same,Potency,[2],inactive
same,Potency,[3],inactive
same,Potency,[4],inactive
same,outcome,[5],inactive [at 0.573 µM]
same,outcome,[6],inactive [at 0.573 µM]
same,outcome,[7],inactive [at 0.573 µM]
same,"activity change, negative = cytotoxicity",[9],0.415% [at 0.573 µM] (inactive)
same,"activity change, negative = inhibition",[8],-7.48% [at 0.702 µM]
CC1=C(/C=C/C(C)=C/C=C/C(C)=C\C(=O)O)C(C)(C)CCC1,Potency,[13],inactive
same,Potency,[1],inactive
same,Potency,[2],inactive
same,Potency,[3],inactive
same,Potency,[4],inactive
same,Potency,[5],inactive
same,outcome,[6],inactive
same,Potency,[7],inactive
same,outcome,[9],inactive
same,Potency,[8],inactive
same,"activity change, negative = inhibition",[8],-7.39%
CN(C)CCCN1c2ccccc2CCc2ccccc21,outcome,[11],inactive
same,outcome,[12],inactive
same,Potency,[1],inactive
same,Potency,[2],inactive
same,Potency,[3],inactive
same,Potency,[4],inactive
same,outcome,[6],inactive
same,outcome,[9],inactive
CN(C)CCC(c1ccc(Br)cc1)c1ccccn1 (stereo not given),Potency,[13],inactive
same,outcome,[16],inactive
same,Potency,[1],inactive
same,Potency,[2],inactive
same,Potency,[3],inactive
same,Potency,[4],inactive
same,outcome,[6],inactive
same,Potency,[7],inactive
same,outcome,[9],inactive
same,Potency,[10],inactive
COc1ccc(-n2nc(C(N)=O)c3c2C(=O)N(c2ccc(N4CCCCC4=O)cc2)CC3)cc1,Potency,[1],inactive
same,Potency,[2],inactive
same,Potency,[3],inactive
same,Potency,[4],inactive
same,outcome,[6],inactive
same,Potency,[7],inactive
same,outcome,[9],inactive
same,Potency,[10],inactive
same,Potency,[8],inactive
CC(C)C(=O)Oc1ccc(CO)cc1[C@H](CCN(C(C)C)C(C)C)c1ccccc1,Potency,[1],inactive
same,Potency,[2],inactive
same,Potency,[3],inactive
same,Potency,[4],inactive
same,outcome,[6],inactive
same,Potency,[7],14.1 µM (active)
same,outcome,[9],inactive
same,Potency,[10],inactive
same,Potency,[8],14.1 µM (active)
same,Potency,[15],21.5 µM (active)
CC(C)COC(=O)OCN1C(=O)CN(CCN2CC(=O)N(COC(=O)OCC(C)C)C(=O)C2)CC1=O,outcome,[11],inactive
same,outcome,[12],inactive
same,Potency,[13],inactive
same,outcome,[16],inactive
same,Potency,[1],inactive
same,Potency,[2],inactive
same,Potency,[3],inactive
same,Potency,[4],inactive
same,outcome,[6],inactive
same,Potency,[7],inactive
same,outcome,[9],inactive
same,Potency,[10],inactive
same,"activity change, negative = inhibition",[8],-21.8%

# Reference: PubChem BioAssay (NCATS)
